Records with an inconclusive call do not appear. Entries that show only a call come without a potency. The source made the active and inactive calls. The call rests on the fitted dose curve; in most records, active means well fitted inhibition curve with a large enough effect; inconclusive means small, poorly fitted or top-dose-only effect; inactive means no such curve, though single readings can be large or run the other way. Peptide text beside a SMILES is read from it.
Assay: S16 Schwann cell PMP22 intronic element firefly luciferase assay (AID 624032); further: nearly all actives have a fitted effect of over 30% in size
Conditions: S16 rat Schwann cells, PMP22 element FLuc, 24 h; series mostly up to 57.5 µM
Text: Charcot-Marie-Tooth-Association [CMTA]
National Center for Advancing Translational Sciences [NCATS]
Charcot-Marie-Tooth (CMT) disease was first characterized by Jean-Martin Charcot and Pierre Marie in France and, independently, by Howard Henry Tooth in England in 1886. CMT is one of the most common inherited neurological diseases, affecting approximately 1 in 2,500 Americans. […] The most prevalent type of CMT is known as CMT1A and caused by a duplication of the PMP22 gene which leads to over-expression of this protein. PMP22 is a glycosylated intrinsic membrane protein accounting for 2-5% of the myelin protein content, and its over-expression results in demyelination and subsequently axonal loss.
A pair of cellular transcription-based assays was developed in the S16 rat Schwann cell lines (Hai, M., et al., 2002) stably transfected with orthogonal reporters - firefly luciferase (Fluc) and beta-lactamase (beta-Lac) - whose expression is driven by an intronic regulatory element of the PMP22 gene (Jones, E.A., et al., 2011) to recapitulate endogenous expression of PMP22. The current assay employs Fluc to report on PMP22 expression. A comprehensive library of approved drugs, the NCGC Pharmaceutical Collection (Huang, R., et al., 2011), was screened in the cross-validating platform of the orthogonal reporter assays to identify drug modulators inhibitory towards PMP22 expression.
A set of counter-screens was devised to address non-specific activity of the library. An ATP-dependent CellTiter-Glo assay (developed by Promega Corp) was utilized to control cell viability. In addition, biochemical Fluc enzyme assay was performed to assess direct inhibition of the Fluc enzymatic activity.
Hai, M., Muja, N., DeVries, G.H., Quarles, R.H. and Patel, P.I. Comparative analysis of Schwann cell lines as model systems for myelin gene transcription studies. J Neurosci Res, 2002. 69(4): pp 497-508
Huang, R., Southall, N., Wang, Y., Yasgar A., Shinn P., Jadhav, A. , Nguyen, D.-T. and Austin, C.P., The NCGC pharmaceutical collection: a comprehensive resource of clinically approved drugs enabling repurposing and chemical genomics. Sci Transl Med, 2011. 3(80): p. 80ps16.
S16 Schwann cell PMP22 intronic element firefly luciferase assay
The FLuc-expressing S16 cells were seeded in white solid 1536-well plates at between 500-750 cells/4uL in DMEM medium containing 10% FBS, w/o phenol red. After overnight incubation at 37 degree Celsius/5% C02, 23 nL of compounds or DMSO were delivered to each well using a pin tool, followed by 24h-incubation at 37 degree Celsius/5% C02. Then 4 uL ONE-Glo luminescent substrate mix (Promega) was added to each well. Luminescence was measured on a ViewLux plate reader (Perkin Elmer). The % activity was determined by normalizing to the average readings of PTC124 (a positive control) - treated cells relative to DMSO-treated cells (0% Activity). The concentration-effect curves were then classified based on curve quality (r2), response magnitude and degree of measured activity.
Potency means the concentration at half of the fitted maximal effect.

SMILES | Potency
Nc1cc(C(Cl)=C(Cl)Cl)c(S(N)(=O)=O)cc1S(N)(=O)=O | inactive
NNc1nncc2ccccc12 | inactive
C=CCc1cc(OC)c(O)c(C(=O)NCCO)c1 | inactive
Cc1c(C(=O)NN2CCCCC2)nn(-c2ccc(Cl)cc2Cl)c1-c1ccc(Cl)cc1 | 18.1 µM (active)
Cc1cc(=O)oc2cc(O)ccc12 | inactive
CCN(CC)CCOc1ccc(Cc2ccccc2)cc1 | inactive
O=C(OC1C[C@H]2CC[C@@H](C1)[N+]21CCCC1)C(O)(c1ccccc1)c1ccccc1 (stereo not given in full) | inactive
CS(=O)(=O)OCCCCOS(C)(=O)=O | inactive
CCOC(=O)c1c(C)n(C)c2ccc(O)cc12 | inactive
Cc1ncc([N+](=O)[O-])n1CC(C)O (stereo not given) | inactive
CC1=C(C)C(=O)C(C(CCCCCC(=O)O)c2ccccc2)=C(C)C1=O (stereo not given) | inactive
Cn1c(NCCN(CCO)CCCc2ccc([N+](=O)[O-])cc2)cc(=O)n(C)c1=O | inactive
Cc1cc(C2CCCCC2)n(O)c(=O)c1 | 1.55 µM (active)
CN(c1nccc(=O)[nH]1)C1CCN(c2nc3ccccc3n2Cc2ccc(F)cc2)CC1 | inactive
O=C(O)c1cccnc1Nc1cccc(C(F)(F)F)c1 | inactive
C[C@]12CCC(=O)C=C1CC[C@@H]1[C@H]2[C@@H](O)C[C@@]2(C)[C@H]1CC[C@]2(O)C(=O)CO | inactive
O=C(O)c1cn(-c2ccc(F)cc2)c2cc(N3CCNCC3)c(F)cc2c1=O | inactive
C[C@H](Cn1cnc2c(N)ncnc21)OCP(=O)(O)O | inactive
c1ccc2[nH]c(-c3cscn3)nc2c1 | inactive
CCC[C@@H]1C[C@@H](C(=O)N[C@@H]([C@H]2O[C@H](SC)[C@H](O)[C@@H](O)[C@H]2O)[C@@H](C)O)N(C)C1 | inactive

SMILES | Potency
CCN(CCO)CCCC(C)Nc1ccnc2cc(Cl)ccc12 (stereo not given) | inactive
O=C(NC(Cc1cc(=O)[nH]c2ccccc12)C(=O)O)c1ccc(Cl)cc1 (stereo not given) | inactive
COC(=O)C1=C(C)NC(C)=C(C(=O)OCCCN2CCC(c3ccccc3)(c3ccccc3)CC2)C1c1cccc([N+](=O)[O-])c1 (stereo not given) | 10.2 µM (active)
O=C1c2ccccc2-c2n[nH]c3cccc1c23 | inactive
CNC[C@@H](O)[C@@H](O)[C@H](O)[C@H](O)CO | inactive
CC(S)C(=O)NCC(=O)O (stereo not given) | inactive
Cc1cc2cc3c(C)cc(=O)oc3c(C)c2o1 | inactive
CCCCc1ccc2nc(NC(=O)OC)[nH]c2c1 | inactive
COc1ccc(C2(C#N)CCC(C(=O)O)CC2)cc1OC1CCCC1 (stereo not given) | inactive
CC(C)(S)[C@@H](N)C(=O)O | inactive
O=P(O)(O)C(O)(Cn1ccnc1)P(=O)(O)O | inactive
CC(C)[C@H](N)C(=O)OCCOCn1cnc2c(=O)[nH]c(N)nc21 | inactive
CCc1nc(N)nc(N)c1-c1ccc(Cl)cc1 | inactive
COC(=O)[C@H](Cc1ccccc1)NC(=O)[C@@H](N)CC(=O)O (H-Asp-Phe-OMe) | inactive
Cc1cc(=O)c2c(O)c3c(O)cc(=O)c4c3c3c(cc(O)c1c23)C(C)(C)C=4O | inactive
N=C(N)c1ccc2cc(OC(=O)c3ccc(N=C(N)N)cc3)ccc2c1 | inactive
CC[C@]1(O)C[C@H]2CN(CCc3c([nH]c4ccccc34)[C@@](C(=O)OC)(c3cc4c(cc3OC)N(C=O)[C@H]3[C@@](O)(C(=O)OC)[C@H](OC(C)=O)[C@]5(CC)C=CCN6CC[C@]43[C@@H]65)C2)C1 | 0.0907 µM (active)
Oc1ccc(OCc2ccccc2)cc1 | inactive
NS(=O)(=O)c1cc(C(=O)O)c(NCc2ccco2)cc1Cl | inactive
Cc1ccc(C)c(OCCCC(C)(C)C(=O)O)c1 | inactive
